The assay is described as follows: qHTS profiling of inhibitors of Plasmodium falciparum (HB3) proliferation (acoustic dispense). To be noted: P. falciparum HB3 in erythrocytes, SYBR Green, 72 h; at 49.8 µM (top of the series) unless noted. Background: qHTS replaces the single test concentration by a dilution series.

This passage reports activity (normalised, proliferation) results from PubChem BioAssay AID743366 (National Center for Advancing Translational Sciences (NCATS), 2014).

Each structure is given as a SMILES string.

Take `NC1CCC(Nc2nc(Nc3ccc(C(=O)N4CCCCC4)cc3)c3ncn(-c4cccc(F)c4)c3n2)CC1` (configuration not stated): the activity (normalised, proliferation) is -0.546%.
With `Cn1c2ccccc2c2c3c(c4c5ccccc5n(CCC#N)c4c21)CNC3=O`, the activity (normalised, proliferation) stood at 106%.
To `C=C[C@@H]1CN2CC[C@@H]1C[C@H]2[C@H](O)c1ccnc2ccc(OC)cc12` belongs 0.317%.
The value for `C=CCNc1c(O)cc2c(O)c1C[C@@H](C)C[C@H](OC)[C@@H](O)[C@@H](C)C=C(C)[C@H](OC(N)=O)[C@@H](OC)C=CC=C(C)C(=O)N2` was -1.74%.
As for `C[C@@H]1CCC2[C@@H](C)[C@@H](O)O[C@@H]3O[C@@]4(C)CC[C@@H]1[C@@]23OO4` (some centres not stated), the activity (normalised, proliferation) is -0.43%.
To `CCS(=O)(=O)Nc1ccc2[nH]c(O)c(C(=Nc3ccc(CN4CCCCC4)cc3)c3ccccc3)c2c1` belongs -1.43%; to `CS[C@H]1SC[C@@H]2C(=O)N(C)[C@H](C(C)C)C(=O)OC[C@H](NC(=O)c3cnc4ccccc4n3)C(=O)N[C@H](C)C(=O)N(C)[C@@H]1C(=O)N(C)[C@H](C(C)C)C(=O)OC[C@H](NC(=O)c1cnc3ccccc3n1)C(=O)N[C@H](C)C(=O)N2C`, 1.22%.
The value for `Nc1cccc(-c2csc(NC(=O)CCCCCCC(=O)NO)n2)c1` was -0.958%.
Regarding `O=C1C(=O)c2ccccc2C(O)=C1C1CCC(c2ccc(Cl)cc2)CC1` (configuration not stated), the activity (normalised, proliferation) came to 3.49%.
Regarding `CC1(CN2CCC(n3c(=O)[nH]c4ccccc43)CC2)OCc2ccccc2-n2cccc21` (configuration not stated), the activity (normalised, proliferation) was found to be 24.8%.
To `C[C@@H](Oc1ccc2[nH]nc(C=Cc3cnn(CCO)c3)c2c1)c1c(Cl)cncc1Cl` belongs 1.95%; to `CCCCCCOC(=O)C1(O)CC2OC1(C)n1c3ccccc3c3c4c(c5c6ccccc6n2c5c31)C(=O)NC4` (configuration not stated), 100% [at 1.88 µM].
